Assay results taken from the supplement of paper PMC9023506.
Where a name gives a salt, the structure may show the parent alone.

Test system: Danio rerio larvae (5 dpf)
Test: habituation to 1-s acoustic pulses, difference vs DMSO (percentage points (treated minus DMSO)); higher = more of the behaviour than the DMSO vehicle control
Details: 10 µM; exposure time: 3 h pre-incubation + 3 h imaging
Description: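 5-dpf wild-type zebrafish larvae were imaged in 96-well plates. They were treated with 190 Tocris FDA-approved drugs at 10 µM (1 µl/ml DMSO) for 3 h before and 3 h during imaging at 28.5 °C, 48 larvae per drug. Automated image analysis gave % time moving and optomotor responses. Values are drug group mean minus DMSO vehicle mean (n=844), in percentage points, for 10 behaviours.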

| SMILES | habituation to 1-s acoustic pulses |
| --- | --- |
| COc1cc([C@@H]2c3cc4c(cc3[C@@H](O[C@@H]3O[C@@H]5CO[C@@H](C)O[C@H]5[C@H](O)[C@H]3O)[C@H]3COC(=O)[C@H]23)OCO4)cc(OC)c1O [Etoposide] | 0.485 |
| CC(C)C(=O)Nc1ccc([N+](=O)[O-])c(C(F)(F)F)c1 [Flutamide] | -15.5 |
| CN1CC(=O)N2[C@H](c3ccc4c(c3)OCO4)c3[nH]c4ccccc4c3C[C@@H]2C1=O [Tadalafil] | -1.05 |
| Cc1ccc(O)c([C@H](CCN(C(C)C)C(C)C)c2ccccc2)c1 [Tolterodine L-tartrate] | -4.35 |
| CC1=Nc2ccc(Cl)cc2S(=O)(=O)N1 [Diazoxide] | 9.12 |
| CCOc1nc2cccc(C(=O)O)c2n1Cc1ccc(-c2ccccc2-c2noc(=O)[nH]2)cc1 [Azilsartan] | 6.99 |
| C[C@H]1C[C@@H]2[C@H]([C@@H](O)C[C@@]3(C)[C@H]2CC[C@]3(O)C(=O)CO)[C@@]2(C)C=CC(=O)C=C12 [Methylprednisolone] | -1.22 |
| CC(=O)NC[C@H]1CN(c2ccc(N3CCOCC3)c(F)c2)C(=O)O1 [Linezolid] | -2.78 |
| CN1CCN(CCCN2c3ccccc3Sc3ccc(Cl)cc32)CC1 [Prochlorperazine dimaleate] | -7.34 |
| NS(=O)(=O)Cc1noc2ccccc12 [Zonisamide] | -0.0674 |
| CCCCC(=O)N(Cc1ccc(-c2ccccc2-c2nnn[nH]2)cc1)[C@H](C(=O)O)C(C)C [Valsartan] | 2.82 |
| NS(=O)(=O)c1cc2c(cc1Cl)NC(C1CC3C=CC1C3)NS2(=O)=O (stereo not given) [Cyclothiazide] | 2.19 |
| COc1ccc(C[C@@H](C)NC[C@H](O)c2ccc(O)c(NC=O)c2)cc1 [Arformoterol tartrate] | -3.34 |
| COCCc1ccc(OCC(O)CNC(C)C)cc1 (stereo not given) [Metoprolol tartrate] | -3.95 |
| Cc1nc(-c2ccc(OCC(C)C)c(C#N)c2)sc1C(=O)O [Febuxostat] | -2.75 |
| CC(=O)O[C@]1(C(C)=O)CC[C@H]2[C@@H]3C=C(C)C4=CC(=O)CC[C@]4(C)[C@H]3CC[C@@]21C [Megestrol Acetate] | -2.13 |
| CCCN(CCC)S(=O)(=O)c1ccc(C(=O)O)cc1 [Probenecid] | 4.24 |
| CN1CC[C@@H](NC(=O)Nc2ccc(C#N)cc2)C[C@@H]1c1nc2ccccc2[nH]1 | -0.957 |
| Nc1ncn([C@@H]2O[C@H](CO)[C@@H](O)[C@H]2O)c(=O)n1 [5-Azacytidine] | 0.737 |
| OC(c1cc(C(F)(F)F)nc2c(C(F)(F)F)cccc12)C1CCCCN1 (stereo not given) [Mefloquine hydrochloride] | 0.613 |

| SMILES | habituation to 1-s acoustic pulses |
| --- | --- |
| O=C(c1ccc(OCCN2CCCCC2)cc1)c1c(-c2ccc(O)cc2)sc2cc(O)ccc12 [Raloxifene hydrochloride] | 1.64 |
| CCCCCCCN(CC)CCCC(O)c1ccc(NS(C)(=O)=O)cc1 (stereo not given) [Ibutilide hemifumarate] | 2.78 |
| NC(=O)N1c2ccccc2C=Cc2ccccc21 [Carbamazepine] | 2.65 |
| Clc1ccccc1C(c1ccccc1)(c1ccccc1)n1ccnc1 [Clotrimazole] | -1.97 |
| CCc1ccc(CCOc2ccc(CC3SC(=O)NC3=O)cc2)nc1 (stereo not given) [Pioglitazone hydrochloride] | 0.476 |
| CC(C)n1c(/C=C/C(O)CC(O)CC(=O)O)c(-c2ccc(F)cc2)c2ccccc21 (stereo not given) [Fluvastatin sodium] | 4.04 |
| CC(C)(C#N)c1cc(Cn2cncn2)cc(C(C)(C)C#N)c1 [Anastrozole] | 6.34 |
| CC[C@H]1OC(=O)[C@H](C)[C@@H](O[C@H]2C[C@@](C)(OC)[C@@H](O)[C@H](C)O2)[C@H](C)[C@@H](O[C@@H]2O[C@H](C)C[C@H](N(C)C)[C@H]2O)[C@](C)(O)C[C@@H](C)CN(C)[C@H](C)[C@@H](O)[C@]1(C)O [Azithromycin] | 4.52 |
| O=C(Nc1c(Cl)cncc1Cl)c1ccc(OC(F)F)c(OCC2CC2)c1 [Roflumilast] | -1.13 |
| CCCC1O[C@@H]2C[C@H]3[C@@H]4CCC5=CC(=O)C=C[C@]5(C)[C@H]4[C@@H](O)C[C@]3(C)[C@]2(C(=O)CO)O1 (stereo not given in full) [Budesonide] | -1.73 |
| CCOC(=O)N1CCC(=C2c3ccc(Cl)cc3CCc3cccnc32)CC1 [Loratidine] | -7.1 |
| CCOC(=O)[C@H](CCc1ccccc1)N[C@H]1CCc2ccccc2N(CC(=O)O)C1=O [Benazepril hydrochloride] | 3.08 |
| COc1cc(N)c(Cl)cc1C(=O)NC1CCN(CCCOc2ccc(F)cc2)CC1OC (stereo not given) [Cisapride] | 6.52 |
| CCOC(=O)[C@H](CCc1ccccc1)N[C@@H](C)C(=O)N1[C@H](C(=O)O)C[C@@H]2CCC[C@@H]21 [Ramipril] | -1.94 |
| Nc1nc2c(ncn2COCCO)c(=O)[nH]1 [Acyclovir] | 1.89 |
| COC(=O)C1=C(C)NC(C)=C(C(=O)OC(C)C)C1c1cccc2nonc12 (stereo not given) [Isradipine] | -13.5 |
| CS(=O)(=O)CCNCc1ccc(-c2ccc3ncnc(Nc4ccc(OCc5cccc(F)c5)c(Cl)c4)c3c2)o1 [Lapatinib] | -1.43 |
| Cn1cnc([N+](=O)[O-])c1Sc1ncnc2[nH]cnc12 [Azathioprine] | -2.96 |
| CN1CCC[C@@H]1CCO[C@](C)(c1ccccc1)c1ccc(Cl)cc1 [Clemastine fumarate] | -5.08 |
| CC(=O)Nc1ccc(O)cc1 [Acetaminophen] | -1.9 |
